Compounds with a hit are over-represented: about 17% of the library has one in this group of screens.
HT1080NT lethal = qHTS for induction of synthetic lethality in tumor cells producing 2HG: qHTS for the HT-1080-NT fibrosarcoma cell line; HT-1080-NT fibrosarcoma viability, CellTiter-Glo ATP luminescence, 48 h; Potency, µM (highest dose often 46.1 µM), hits mostly cytotoxic; hit rate 1.6% among 360,000; AID 686970, 2013;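 further: NT is the 2HG producing partner of a matched IDH1 knockdown line; nearly all actives have a fitted effect of over 55% in size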
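HT-1080-NT fibrosarcoma cells (2HG-overproducing), 750 cells/well in RPMI with 5% FBS, dosed after 2 h and incubated 48 h at 37C. CellTiter-Glo luminescence normalized to DMSO and no-cell wells; concentration-response curves fitted and classed.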
DT40 TDP1 no CPT = qHTS for Inhibitors of human tyrosyl-DNA phosphodiesterase 1 (TDP1): qHTS in cells in absence of CPT | DT40 Tdp1-/- hTDP1 cells, no CPT, ATP luminescence, 48 h | Potency, µM (titrated, usually from 46.2 µM), usual class: inhibitors | hit rate 15% among 420,000; further: nearly all actives have a fitted effect of over 55% in size
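Stably hTDP1-transfected Tdp1-null chicken DT40 cells were treated with library compounds minus camptothecin and grown for at least 48 hr at 37 °C, after which cellular ATP was quantified by luminescence.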
HepG2 tox = qHTS for Inhibitors of TGF-b: Cytotox Counterscreen | HepG2 CAGA-GFP viability, ATP luminescence, 18 h | Potency, µM (highest dose often 46.1 µM), most hits filed as cytotoxic | hit rate 0.76% among 410,000
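CellTiter-Glo luminescence gave cytotoxicity after 18 hours at 37 degrees C. The cells were HepG2 CAGA-GFP in 1% FBS DMEM, stimulated with 500 pg/mL TGF-beta after compound addition. %Activity was normalised to no-cell wells (complete cell-killing) and DMSO (no toxicity), and curves were fitted and classified.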
TGFb SMAD3 inh = qHTS for Inhibitors of TGF-b. HepG2 CAGA-GFP TGF-b/SMAD3 reporter, GFP fluorescence, 18 h; TGF-beta stimulated, 500 pg/mL final. Potency, µM (highest dose often 46.1 µM), actives largely listed as inhibitors. hit rate 1.2% among 410,000. AID 588855, 2011; further: nearly all actives have a fitted effect of over 65% in size
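GFP signal (ex488/em500-530) from TGF-beta-stimulated HEPG2 CAGA-GFP cells, 500 pg/mL final, 18 h at 37 degrees C in DMEM plus 1% FBS, normalized to unstimulated and DMSO-stimulated controls.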
TDP1 cell CPT = qHTS for Inhibitors of human tyrosyl-DNA phosphodiesterase 1 (TDP1): qHTS in cells in presence of CPT; chicken DT40 Tdp1-/-;hTDP1 cells + 20 nM CPT, ATP luminescence, 48 h; Potency, µM (doses to about 46.2 µM), actives largely listed as inhibitors; hit rate 12% among 420,000; AID 686979, 2013; further: nearly all actives have a fitted effect of over 55% in size
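Cell growth measured by CellTiter-Glo luminescence after a minimum 48 h, 37 C compound exposure with 20 nM CPT in Tdp1-knockout DT40 cells stably expressing hTDP1, seeded 400/well; qHTS titration format.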
HT1080 IDH1KD tx = qHTS for induction of synthetic lethality in tumor cells producing 2HG: qHTS for the HT-1080-IDH1KD cell line. HT-1080 IDH1 knockdown viability, ATP luminescence, 48 h. Potency, µM (top dose mostly 46.1 µM), hits mostly cytotoxic. hit rate 2% among 360,000
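Knockdown cells (IDH1KD HT-1080) received compounds 2 h after plating at 750 cells/well and were kept 48 h at 37 °C in 5% FBS RPMI. A CellTiter-Glo luminescence read gave % activity for curve fitting.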
Hits are given with their value; [ ] = another dose, or the depositor's remark. The call rests on the fitted dose curve; in most records, active means well fitted curve in the direction sought with a large enough effect; inconclusive means small, poorly fitted or top-dose-only effect, or another doubt; inactive means no such curve, though single readings can be large; an effect the other way counts as inactive or inconclusive.

Results for COc1ccc(-c2cc(-c3ccccc3)c(C#N)c(SCC(O)CS(=O)(=O)Cc3ccc(Cl)cc3)n2)cc1 (stereo not drawn) ?
DT40 TDP1 no CPT: inconclusive; HepG2 tox: inactive; TGFb SMAD3 inh: inactive; TDP1 cell CPT: inactive

What do the screens show for `COCCn1c(SCC(=O)Nc2ccc(F)c(Cl)c2)nc2c(oc3ccccc32)c1=O`?
DT40 TDP1 no CPT: inconclusive; HepG2 tox: inactive; TGFb SMAD3 inh: inconclusive; TDP1 cell CPT: 5.17µM

Results for CSc1ccc(NC(=O)Nc2cccn(Cc3ccccc3F)c2=O)cc1 ?
HT1080NT lethal: inactive; DT40 TDP1 no CPT: 26µM; HepG2 tox: inactive; TGFb SMAD3 inh: inconclusive; TDP1 cell CPT: inconclusive; HT1080 IDH1KD tx: inactive

How did CCc1nnc(NC(=O)c2cc(S(=O)(=O)N(C)c3ccc(OC)cc3)ccc2Cl)s1 do in these assays?
HT1080NT lethal: inactive; DT40 TDP1 no CPT: inactive; HepG2 tox: inactive; TGFb SMAD3 inh: inactive; TDP1 cell CPT: inactive; HT1080 IDH1KD tx: inactive

How did Cc1ccc(NC(=O)c2cccc(S(=O)(=O)Nc3c(C)n(C)n(-c4ccccc4)c3=O)c2)cc1C do in these assays?
HT1080NT lethal: inactive; DT40 TDP1 no CPT: inactive; HepG2 tox: inactive; TGFb SMAD3 inh: inactive; TDP1 cell CPT: inactive; HT1080 IDH1KD tx: inactive

What do the screens show for `CCn1c(=O)c2cc(C(=O)NCCCN3CCN(C)CC3)sc2c2ccccc21`?
DT40 TDP1 no CPT: inconclusive; HepG2 tox: inactive; TGFb SMAD3 inh: inactive; TDP1 cell CPT: 16µM

How did COC(=O)c1cccc(S(=O)(=O)N2CCC(C)CC2)c1 do in these assays?
HT1080NT lethal: inactive; DT40 TDP1 no CPT: inactive; HepG2 tox: inactive; TGFb SMAD3 inh: inactive; TDP1 cell CPT: inactive; HT1080 IDH1KD tx: inactive

How did O=S(=O)(O)c1ccc(Nc2ncnc3c2ncn3[C@@H]2O[C@H](CO)[C@@H](O)[C@H]2O)cc1 do in these assays?
DT40 TDP1 no CPT: inactive; TDP1 cell CPT: inactive

How did COc1ccccc1-c1nnc(C2CCN(S(=O)(=O)c3ccc([N+](=O)[O-])cc3)CC2)o1 do in these assays?
HT1080NT lethal: inactive; DT40 TDP1 no CPT: inconclusive; HepG2 tox: inactive; TGFb SMAD3 inh: inactive; TDP1 cell CPT: inconclusive; HT1080 IDH1KD tx: inactive

How did O=C(C1CCN(Cc2cc(Cl)ccc2O)CC1)N1CCN(Cc2ccccc2)CC1 do in these assays?
HT1080NT lethal: inactive; DT40 TDP1 no CPT: 20.6µM; HepG2 tox: inactive; TGFb SMAD3 inh: inactive; TDP1 cell CPT: inconclusive; HT1080 IDH1KD tx: inactive

How did COc1ccc(/C=C/c2ccc3ccccc3[n+]2C)c(OC)c1OC do in these assays?
DT40 TDP1 no CPT: 1.1µM; HepG2 tox: inactive; TGFb SMAD3 inh: inactive; TDP1 cell CPT: 1.4µM

How did O=C(NCCN1CCCCC1)c1ccc(Cn2c(SCc3cccc(F)c3)nc3cccnc32)cc1 do in these assays?
DT40 TDP1 no CPT: inconclusive; HepG2 tox: inactive; TGFb SMAD3 inh: inactive; TDP1 cell CPT: inconclusive

What do the screens show for `CCn1c(=O)c2cc(C(=O)NCCCOC)sc2c2ccccc21`?
HT1080NT lethal: inconclusive; DT40 TDP1 no CPT: 10µM; HepG2 tox: inactive; TGFb SMAD3 inh: inactive; TDP1 cell CPT: 18µM; HT1080 IDH1KD tx: inconclusive

Bioassay records from PubChem.
